This is one part of the list. The source made the active and inactive calls. Calls come from the whole dose curve.

Aldehyde dehydrogenase 1A1 (Homo sapiens), sequence (P00352 whole entry, looked up): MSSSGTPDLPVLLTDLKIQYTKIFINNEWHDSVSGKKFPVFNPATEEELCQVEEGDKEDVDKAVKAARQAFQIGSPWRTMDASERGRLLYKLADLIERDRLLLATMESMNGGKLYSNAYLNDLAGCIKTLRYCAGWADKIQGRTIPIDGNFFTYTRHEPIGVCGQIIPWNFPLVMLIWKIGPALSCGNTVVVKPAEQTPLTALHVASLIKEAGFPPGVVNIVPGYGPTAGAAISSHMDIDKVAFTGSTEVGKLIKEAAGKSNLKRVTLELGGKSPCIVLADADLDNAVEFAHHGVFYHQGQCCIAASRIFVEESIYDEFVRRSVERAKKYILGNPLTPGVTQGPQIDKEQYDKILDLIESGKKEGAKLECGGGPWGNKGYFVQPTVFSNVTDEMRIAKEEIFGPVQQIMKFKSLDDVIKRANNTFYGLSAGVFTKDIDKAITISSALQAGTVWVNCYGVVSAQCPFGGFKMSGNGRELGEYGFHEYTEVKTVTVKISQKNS

The assay addresses Aldehyde dehydrogenase 1A1 (Homo sapiens) (UniProt P00352). Description: Inhibitors of Aldehyde Dehydrogenase 1 (ALDH1A1): Followup Confirmation and Counterscreen. Particulars: purified ALDH1A1, NADH fluorescence, propionaldehyde/NAD+. An excerpt: Aldehyde dehydrogenase 1 (ALDH1A1) catalyzes the NAD+ dependent oxidation of a variety of endogenous and exogenous aldehydes to the corresponding carboxylic acids. The enzyme is the critical step in the metabolic activation of retinoic acid, which plays essential roles as nuclear receptor ligand. […] See [1] through for more information on ALDH1A1. Inhibition of ALDH1A1 activity was screened by utilizing propionaldehyde as an electron donor and NAD+ as an electron acceptor/cofactor. An increase in the fluorescence intensity due to conversion of NAD+ to NADH was used to measure the enzyme activity. See [5] for screening methodology used. References: [1] Manzer R, Qamar L, Estey T, Pappa A, Petersen DR, Vasiliou V. Molecular cloning and baculovirus expression of the rabbit corneal aldehyde dehydrogenase (ALDH1A1) cDNA. DNA Cell Biol. 2003 May;22(5):329-38. Collard F, Vertommen D, Fortpied J, Duester G, Van Schaftingen E. Identification of 3-deoxyglucosone dehydrogenase as aldehyde dehydrogenase 1A1 (retinaldehyde dehydrogenase 1). Biochimie. 2007 Mar;89(3):369-73. Ziouzenkova O, Orasanu G, Sharlach M, Akiyama TE, Berger JP, Viereck J, Hamilton JA, Tang G, Dolnikowski GG, Vogel S, Duester G, Plutzky J. Retinaldehyde represses adipogenesis and diet-induced obesity. Nat Med. 2007 Jun;13(6):695-702. Molotkov A, Duester G. Genetic evidence that retinaldehyde dehydrogenase Raldh1 (Aldh1a1) functions downstream of alcohol dehydrogenase Adh1 in metabolism of retinol to retinoic acid. J Biol Chem. 2003 Sep 19;278(38):36085-90. […] Quantitative high-throughput screening: a titration-based approach that efficiently identifies biological activities in large chemical libraries. […]
Buffer: 100 mM Hepes pH 7.5, 0.01% Tween 20. […] The plates were immediately transferred to and read twice on ViewLux High-throughput CCD imager (Perkin-Elmer) 20 minutes apart using 360 nm excitation and 450 nm emission fluorescence protocol. The fluorescence intensity difference between the second and the first time points was used to compute reaction progress.
(The purpose of a counterscreen is to sort out artefacts and off-target activity.)
With `O=C(CN(Cc1ccccc1)C(=O)c1ccc2c(c1)OCCO2)NCc1ccc2c(c1)OCO2`, the Potency was 398 nM (active). With `Cc1cccc2c1N(CC(=O)OC(C)C)C(=O)C2=O`, the Potency was 22.4 nM (active). With `CC1CCCN(C(=O)c2ccc3c(c2)C(=O)N(CCC2=CCCCC2)C3=O)C1` (stereo not drawn), the Potency is 1260 nM (active).

The values above are taken from PubChem BioAssay AID493210 (National Center for Advancing Translational Sciences (NCATS), 2011).
